Source: PubChem (several laboratories)
Rows were chosen to be rich in hits. Some 5.3% of all compounds tested hit in one or more screens of this group.
Measles CPE = protection of cells from measles virus. 140,000 compounds, 1.5% hits. protection (pct of control), % at 4 µM. Measles virus-infected cells, CPE protection, absorbance; in the data active = protection mostly above about 24%, no sharp cut-off; inactive = mostly below about 26%
MT1-MMP txn act = activates MT1-MMP transcription; HT1080 MT1-MMP promoter luciferase reporter, luminescence, overnight; active compounds read high; AID 750; activation factor at 10 µM; 86,000 compounds, 0.16% hits;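 active = activation factor of at least 2 for MT1-MMP transcription at 10 µM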
PostGolgi yeast = growth inhibition of a yeast mutant, post-Golgi transport screen; post-Golgi transport phenotypic cell assay; inhibition, % at 10 µM; 98,000 compounds, 0.9% hits; AID 739;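 note: yeast cells grown in 1536-well plates; yeast grown about 18 h at 30C before absorbance read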
PostGolgi ctrl = inhibits growth of the yeast control strain; efflux-deficient yeast background strain, growth absorbance A615, 16 h; inhibition, % at 10 µM; AID 738; 98,000 compounds, 5% hits
Numbers without * were called inactive; nt = no result shown. Cut-off read from the data, not from the text of the source, unless noted: active = inhibition above about 30%; inactive = the rest.

SMILES	Measles CPE	MT1-MMP txn act	PostGolgi yeast	PostGolgi ctrl
CN1CCC(N2CCN(c3cccc(C(F)(F)F)c3)CC2)CC1	5	1.1	-9	6
CCSc1nnc(-c2cccnc2)n1-c1ccc(Cl)c(C)c1	14	1	3	-3
O=C(CSc1nnc(NC(=O)c2ccccc2Cl)s1)Nc1ccc2c(c1)oc1ccccc12	29	nt	nt	nt
C=CCNC(=O)c1onc(CSc2cc(C)ccc2C)c1C(=O)O	34*	nt	0	-1
CC(C)(C)NS(=O)(=O)c1ccc2c(c1)oc(=O)c1cc(S(=O)(=O)NC(C)(C)C)ccc12	7	1.3	-8	5
O=S(=O)(c1ccc(Br)cc1)N1CCN(c2ccc3nnc(-c4ccccc4)n3n2)CC1	4	nt	16	56*
COC(=O)c1ccccc1NC(=S)N(Cc1ccc2c(c1)OCO2)Cc1cc2ccc(OC)cc2[nH]c1=O	3	nt	nt	nt
CSc1nnc(-c2ccccc2Cl)n1N	7	1.5	0	7
OC(CSc1ccccc1Cl)CN1CCN(c2ccccc2F)CC1 (configuration not stated)	13	nt	-6	21
COc1ccc(/C=N/NC(=O)COc2ccccc2-c2ccccc2)cc1	3	nt	13	56*
CCCn1nc(NS(C)(=O)=O)c2cc3cccc(C)c3nc21	11	1.1	0	36*
Cc1ccc2nc(NC(=O)C3CCN(S(=O)(=O)c4cccs4)CC3)sc2c1	1	1	38*	44*
COc1ccccc1C(CCN(Cc1cccs1)C(C)=O)c1ccco1 (configuration not stated)	6	1	0	38*
Cc1ccc(C(=O)NCc2ccco2)cc1S(=O)(=O)Nc1cccc(Cl)c1	7	nt	-6	17
O=C(C1CCCN(S(=O)(=O)c2cccc3nonc23)C1)N1CCN(c2cccc(Cl)c2)CC1 (configuration not stated)	10	1.1	1	45*
COc1cc(CNC2CCCCC2OC)cc(OC)c1OC (configuration not stated)	17	nt	nt	nt
COC(=O)[C@@]1(C)C=C[C@@H](Cc2ccccc2)N1C	nt	1	nt	nt
CCC(Oc1ccccc1)C(=O)Nc1ccc(S(=O)(=O)Nc2cnc3ccccc3n2)cc1 (configuration not stated)	1	nt	0	12
CN(c1ccccc1)c1nc(N2CCCC2)nc(-n2ccnc2)n1	3	1	105*	91*
CC(C)OC(=O)CSc1nnc(-c2ccc(Cl)cc2)n1N	8	1.2	35*	-7
COCCN1CCN(c2c3c(nc4cc(-c5cccc(F)c5)nn24)CCC3)CC1	11	1.1	nt	nt
NC(=S)Nc1cccc2cccnc12	12	nt	11	35*
O=C(Nc1cccc2cccnc12)C1CCCC1	29*	nt	nt	nt
CC(C)c1cc(NCC2CCCO2)n2c(nc3ccccc32)c1C#N (configuration not stated)	12	1.1	-6	4
O=C(Nc1ccc(N2CCOCC2)c(Cl)c1)c1ccc(Br)o1	18	1.3	-4	3
SMILES	Measles CPE	MT1-MMP txn act	PostGolgi yeast	PostGolgi ctrl
CC(C)OC(=O)CSc1ncnc2c1cnn2Cc1ccccc1	33*	1	-2	0
Nc1c(C(=O)OCC2CCCO2)c2nc3ccccc3nc2n1C1CCCC1 (configuration not stated)	20	1.1	9	48*
COC(=O)c1ccc(C(NC(=O)OCc2ccccc2)/C(C)=C/[C@@H](C)C(=O)NCc2cccnc2)cc1 (some centres not stated)	nt	1.8	nt	nt
COc1cccc(-c2cc(C(F)(F)F)nc(NCc3ccco3)n2)c1	10	1.2	-1	33*
COc1ccc([N+](=O)[O-])cc1NC(=O)c1ccc(N(Cc2ccccc2Cl)S(C)(=O)=O)cc1	2	nt	nt	nt
Cc1cccnc1NC1(C(F)(F)F)N=C(c2ccccc2)NC1=O (configuration not stated)	38	nt	-5	1
O=C(Nc1ccc(Cc2ccncc2)cc1)c1ccc(Cl)c([N+](=O)[O-])c1	4	nt	67*	78*
O=C(Nc1ccc(Br)cc1)c1ccc(CSC2=NCCS2)cc1	5	nt	2	34*
O=C(Nc1ccc2nc(SCc3ccc(Cl)cc3)sc2c1)c1ccccc1C(=O)N1CCOCC1	14	nt	-5	33*
CCOC(=O)c1cc(CC)sc1N	4	1.2	0	30*
CC12CCC(C(=O)N(Cc3ccccc3)Cc3ccccc3)(OC1=O)C2(C)C (configuration not stated)	1	1.1	-3	38*
CCc1ccc(N(C(=O)c2csnn2)C(C(=O)NC(C)(C)C)c2ccncc2)cc1 (configuration not stated)	5	nt	35*	-2
Cc1nc2ccc(S(=O)(=O)NCC(=O)N3CCN(c4ccccc4)CC3)cc2s1	14	1	7	3
O=C(Nc1ccc(NC(=O)c2sc3ccccc3c2Cl)cc1)c1ccco1	14	nt	nt	nt
c1cc2c(cc1-c1cnc3n1CCC3)OCCO2	12	1.2	-6	37*
COc1ccc(-c2noc(CN3CCN(c4ccccc4)CC3)n2)cc1	10	1.1	-10	4
O=C1C2C3C=CC(C3)C2C(=O)N1/N=C/c1cn(Cc2ccccc2)c2ccccc12 (configuration not stated)	4	nt	5	32*
CCN1C(=O)c2ccc(C(=O)NCc3ccccc3)cc2C1=O	5	1.1	42*	3
C/C(=C\c1ccccc1)C(=O)NC1CCSC1=O (configuration not stated)	3	nt	-2	6
O=S1(=O)C=C(Oc2ccc3ccccc3c2)c2ccccc21	66*	1.1	-7	34*
O=C1NC(=O)C2(COC(c3ccncc3)OC2)S1 (configuration not stated)	10	nt	nt	nt
CSCCC(NC(=O)OC(C)(C)C)C(=O)NC(C(=O)NC(CC(C)C)C(N)=O)C(C)C (configuration not stated)	12	1.1	26	10
Oc1ccc(N2CCN(C(c3cccs3)c3nnnn3CCc3ccccc3)CC2)cc1 (configuration not stated)	14	1	8	35*
COc1cccc(NC(=O)c2ccccc2-c2nc(-c3ccc(F)cc3)no2)c1	25	1.3	25	56*
COc1cc(OC)c2c(OC)cccc2n1	92*	nt	nt	nt
SMILES	Measles CPE	MT1-MMP txn act	PostGolgi yeast	PostGolgi ctrl
COc1ccccc1-c1cc(C(=O)N/N=C/c2sccc2C)c2ccccc2n1	4	nt	0	48*
CCc1ccc(N2C(=O)C3C4CCC(C4=C(C)C)C3C2=O)cc1 (configuration not stated)	8	nt	nt	nt
CCc1ccc2oc(-c3cccc(NC(=O)c4cccnc4)c3)nc2c1	8	1.4	2	74*
COc1ccc2[nH]c(=O)c(C(c3nnnn3CC3CCCO3)N3CCc4ccccc4C3)cc2c1 (configuration not stated)	13	1.1	-19	38*
O=C(CSc1ccc(Cl)cc1)N1CCN(c2c(Cl)cccc2[N+](=O)[O-])CC1	9	nt	41*	29
CC(=O)Nc1sc2c(c1C(c1cccs1)N1CCOCC1)CCCC2 (configuration not stated)	2	1.1	3	42*
O=C(Cc1cscn1)c1ccc(O)cc1O	36*	1	9	-3
COc1cccc(C2=NOC(C(=O)NC(C)C)C2)c1 (configuration not stated)	57*	1.3	-5	-2
COc1ccc(S(=O)(=O)N2CCN(C(=O)c3ccco3)CC2)cc1OC	57*	1.1	-14	24
